From PubChem BioAssay
Lassa entry: qHTS for Inhibitors of binding or entry into cells for Lassa Virus; Lassa virus pseudotyped entry inhibition, cell-based qHTS; Potency, µM (highest dose often 49.2 µM), for the others: top-dose activity change, negative = inhibition, most hits filed as inhibitors; actives 4.1% (n = 18,000)
MARV entry inh: qHTS for Inhibitors of binding or entry into cells for Marburg Virus | Marburg virus pseudotype entry/binding inhibition, cell-based | Potency, µM (doses to about 49.2 µM), for inactives: at the highest dose activity change, negative = inhibition, most hits filed as inhibitors | actives 6.5% (n = 18,000) | AID 720532, 2013
The depositor's hits bear a star; ! = not active in a repeat; [ ] = another dose, or the depositor's remark. Compounds with a hit are over-represented: about 8.6% of the library has one in this group of screens. Calls follow the shape of the full dose curve; tested in HEK293 cells. % is scaled to controls: 0 for no effect and ±100 for the full control effect; potency is read from the fitted curve at half-maximal effect.

For C[C@H]1[C@@H](c2ccccc2)Oc2c(Cl)cccc2S(=O)(=O)N1Cc1ccc(F)cc1F the results were Lassa entry 9% and MARV entry inh inconclusive.
OCCOCCN1CCN([C@@H](c2ccccc2)c2ccc(Cl)cc2)CC1 was read as Lassa entry -11%[17.8 µM] and MARV entry inh inconclusive.
CC[C@H]1CN2CC[C@@H]1C[C@H]2[C@@H](O)c1ccnc2ccc(OC)cc12 was read as Lassa entry 4%[17.8 µM] and MARV entry inh inconclusive.
O=c1cc(-c2ccc(O)cc2)oc2ccc(O)cc12 was read as Lassa entry 11µM* and MARV entry inh 56%.
CCCC=Cc1ccc(CN2C(C)C(=O)N(Cc3cn(CCOCOC)nn3)CCS2(=O)=O)cc1 (stereo not drawn) was read as MARV entry inh -15%.
`COc1ccc(C[C@H]2NC[C@H](O)[C@H]2OC(C)=O)cc1` gave Lassa entry 3.5e-05µM* and MARV entry inh inconclusive.
Screening CSc1ncnc2c1ncn2C1OC(CO)C(O)C1O (stereo not drawn) returned Lassa entry 0.35µM* and MARV entry inh 0.5µM*.
COC(=O)C1=C(C(=O)OC)[C@@H]2Nc3ccccc3[C@@]23C[C@@H](C(=O)OC)N(C(=O)NC2CCCC2)C3=N1 was read as Lassa entry 1%[8.59 µM] and MARV entry inh -4%[8.59 µM].
For C[N+]1(C)[C@@H]2CC[C@H]1CC(OC(=O)c1c[nH]c3ccccc13)C2 (stereo partly drawn) the results were Lassa entry -8% and MARV entry inh 6%.
`CC(C)[C@@H](OCc1ccccc1)[C@H](C)C=NOC[C@@H](O)COCc1ccco1` gave Lassa entry -28%[8.59 µM] and MARV entry inh 14%[8.59 µM].
Screening CO[C@H](C1CCCCC1)[C@H](C)C=CCC(=O)OCCCc1ccccc1 returned MARV entry inh 5%[8.59 µM].
Screening CC(=O)N1CCC[C@H]1C(=O)NCC1Cc2cc(Cl)cc(-c3ccc4[nH]ccc4c3)c2O1 (stereo partly drawn) returned Lassa entry -8% and MARV entry inh -24%.
`CCOC(=O)c1ccc(O)cc1` gave Lassa entry 7% and MARV entry inh 13%.
Screening CCC(=O)O[C@H]1[C@H](O[C@@H]2[C@@H](C)[C@H](O[C@H]3C[C@@](C)(OC)[C@@H](O)[C@H](C)O3)[C@@H](C)C(=O)O[C@H](CC)[C@@](C)(O)[C@H](O)[C@@H](C)C(=O)[C@H](C)C[C@@]2(C)O)O[C@H](C)C[C@@H]1N(C)C returned Lassa entry 25µM* and MARV entry inh 10µM*.
For CC(C)OC(=O)Nc1cccc(Cl)c1 the results were Lassa entry -15% and MARV entry inh 24%.
C[C@@]12C(=O)OC(=O)[C@]1(C)C1CCC2O1 was read as Lassa entry 2.2µM* and MARV entry inh 4.5µM*.
`COC(=O)CC=C[C@@H](C)[C@H](O)c1ccccc1Br` gave Lassa entry -19%[8.59 µM] and MARV entry inh -22%[8.59 µM].
CNC(=O)Oc1ccc2c(c1)[C@]1(C)CCN(C)[C@@H]1N2C was read as Lassa entry -27% and MARV entry inh -14%.
For C[C@H]1O[C@@H](O[C@H]2CC[C@@]3(C)[C@H](CC[C@@H]4[C@@H]3C[C@@H](O)[C@]3(C)[C@@H](C5=CC(=O)OC5)CC[C@]43O)C2)C[C@H](O)[C@@H]1O[C@H]1C[C@H](O)[C@H](O[C@H]2C[C@H](O)[C@H](O[C@@H]3O[C@H](CO)[C@@H](O)[C@H](O)[C@H]3O)[C@@H](C)O2)[C@@H](C)O1 the results were Lassa entry 0.35µM* and MARV entry inh 0.28µM*.
COc1cccc2c1CCCC2CCCN1CCN(C2CCCCC2)CC1 (stereo not drawn) was read as Lassa entry 22µM*! and MARV entry inh 13µM*.
C[C@@H]1C=CCCO[C@]12C(=O)Nc1ccc(O)cc12 was read as Lassa entry -19%[8.59 µM] and MARV entry inh 10%[8.59 µM].
For CC1(C)CC(=O)C2=C(C1)O[C@@]1(c3ccsc3)Cc3cc(C#N)ccc3[C@H]2O1 the results were Lassa entry 9%[8.59 µM] and MARV entry inh inconclusive.
Screening C[C@H]1C[C@@H](C)O[C@@]2(C1)C(=O)Nc1ccccc12 returned Lassa entry 5%[8.59 µM] and MARV entry inh 5%[8.59 µM].
Screening CO[C@H]1[C@H](NC(=O)c2ccsc2)c2ccccc2C12CCN(Cc1cc(Cl)ccc1O)CC2 returned Lassa entry -28% and MARV entry inh 14µM*.
COc1cc(OC)c2c(-c3cccc(-c4ccc(CO)cc4)c3)cc(=O)oc2c1 was read as Lassa entry inconclusive and MARV entry inh 1µM*.
`CC(C)[C@@H]1CC[C@@H](C)C[C@H]1OC(=O)c1ccccc1O` gave Lassa entry -10% and MARV entry inh -13%.
Screening COC(=O)c1c(C(=O)OC)c2c3ccccc3cc(C3CC3)n2c1C(=O)OC returned Lassa entry 2%[8.59 µM] and MARV entry inh 12%[8.59 µM].
For COCC1CN(CCc2ccc(F)cc2)[S+](=O)([O-])c2c(OCCN3C(=O)[C@H]4[C@H](C3=O)[C@H]3C=C[C@@H]4C3)cccc2O1 (stereo partly drawn) the results were Lassa entry -10% and MARV entry inh -18%.
